Most compounds without a hit are left out; they make up all but 4.2% or so of the library.
NALP1 inh: inhibitors of NALP1 inflammasome in yeast; 280,000 tested, 0.61% active; S. cerevisiae NALP1/ASC/caspase-1 growth, X-gal OD620, 72 h; inhibition, % at 10 µM; AID 2071; in the data active means inhibition mostly above about 24%, no sharp cut-off; inactive means mostly below about 32%
NALP3 yeast inh: inhibitors of NALP3 inflammasome in yeast | Yeast reconstituted NLRP3/ASC/caspase-1, beta-gal luminescence, 24 h | inhibition, % at 10 µM | 330,000 tested, 0.39% active;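 active means inhibition of 50% or more; inactive means inhibition below 50%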;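 further: plate controls were induced DMSO wells for no effect and uninduced yeast grown without galactose for full effect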
tim23-1 inh: inhibits growth of tim23-1 mutant yeast. 330,000 tested, 1.3% active. inhibition, % at 20 µM. S. cerevisiae tim23-1 growth, BacTiter-Glo luminescence, 24 h;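 active means growth inhibition of the mutant yeast at or above 50%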;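 further: temperature-sensitive mutant grown at 25 °C; plate controls were DMSO-treated mutant yeast for no effect and medium wells lacking yeast for full effect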
V-ATPase pHluor: alters yeast V-ATPase proton transport; S. cerevisiae, pHLuorin cytosolic pH fluorescence; 350,000 tested, 0.37% active; response, % at 10 µM; AID 504577; in the data active means response mostly above about 7.3%, no sharp cut-off; inactive means mostly below about 5.4%; further: actives read high
TIM10 inh: inhibits growth of TIM10 yeast strain; S. cerevisiae TIM10 strain growth, BacTiter-Glo luminescence, 24 h; inhibition, % at 10 µM; 330,000 tested, 1.4% active;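 active means inhibition of 40% or more at the single tested concentration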;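 further: wild-type TIM10 isogenic control strain grown at permissive 25 °C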
tim10-1 inh: tim10-1 yeast growth inhibition; inhibition, % at 20 µM; S. cerevisiae tim10-1 ts strain growth, BacTiter-Glo, 24 h; 330,000 tested, 2.2% active;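 active means inhibition of at least 40%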;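 further: mutant grown at 25 °C; 0% = DMSO wells with yeast and 100% = wells holding no yeast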
TIM10 conf: confirmation of TIM10 yeast growth inhibitors; AID 463215; shares compounds with TIM10 inh; S. cerevisiae tim10 strain growth, BacTiter-Glo luminescence, 24 h; inhibition, % at 10 µM; 4,600 tested, 63% active;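 active means inhibition of yeast growth at or above a set limit in either of two replicates at 10 µM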;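 further: this counterscreen used the strain with wild-type TIM10; 0% = yeast with DMSO and 100% = medium wells lacking yeast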
Numbers without * were called inactive.

`CCN/N=C(\Cc1nc2ccccc2[nH]1)c1ccccc1` gave NALP1 inh -0.1, NALP3 yeast inh 14.3, tim23-1 inh 22.6, V-ATPase pHluor -2.1, TIM10 inh 15.8 and tim10-1 inh 7.4.
Screening CC(/C=C1\SC(=S)N(NS(=O)(=O)c2ccc(C)cc2)C1=O)=C\c1ccccc1 returned NALP3 yeast inh -14.5, tim23-1 inh 28.6, V-ATPase pHluor -1.9, TIM10 inh 48.2*, tim10-1 inh 27.9 and TIM10 conf 25.2.
CN(CC(=O)Nc1cccc(F)c1)C(=O)c1cccc(S(=O)(=O)N2CC3(C)CC2CC(C)(C)C3)c1 (stereo not drawn) was read as NALP3 yeast inh 11.5, tim23-1 inh 16.2, V-ATPase pHluor 2.5, TIM10 inh 12.2 and tim10-1 inh 14.7.
Screening O=C(NCCCc1ccccc1)c1cccc(Br)c1 returned NALP3 yeast inh 3.3, tim23-1 inh 27.4, V-ATPase pHluor -0.6, TIM10 inh 16.5 and tim10-1 inh 9.3.
CCCOc1cc(N)ccc1C(=O)OCCN(CC)CC was read as NALP3 yeast inh 6.9, tim23-1 inh -9.5, V-ATPase pHluor -6.2, TIM10 inh 0.7 and tim10-1 inh -10.7.
`CCCn1nnc(NC(=O)c2ccc3c(c2)OCO3)n1` gave NALP1 inh 0.3, NALP3 yeast inh 13.4, tim23-1 inh 7.5, V-ATPase pHluor 10.6, TIM10 inh -15.3 and tim10-1 inh 1.2.
`COC(=O)C1=NN(C(=O)c2cccc(Br)c2)C(O)(c2ccc(Cl)cc2)C1` (stereo not drawn) gave NALP1 inh -7.2, NALP3 yeast inh 11.1, tim23-1 inh 22.3, V-ATPase pHluor -3.4, TIM10 inh 45.1*, tim10-1 inh 35.3 and TIM10 conf 3.2.
For CC(=O)N1c2ccccc2Sc2ccccc21 the results were NALP1 inh 5.1, NALP3 yeast inh -4.6, tim23-1 inh -4.3, V-ATPase pHluor -1.9, TIM10 inh -13.4 and tim10-1 inh -5.6.
For O=C(O)/C=C\c1cccc(-n2nnnc2SCc2ccccc2F)c1 the results were NALP1 inh -2.3, NALP3 yeast inh 19.6, tim23-1 inh 5.9, V-ATPase pHluor 2.7, TIM10 inh 6.4 and tim10-1 inh -3.4.
CC(=O)c1ccc(S(=O)(=O)N(C)CCCC(=O)NCc2ccc3c(c2)OCO3)cc1 was read as NALP3 yeast inh 22.7, tim23-1 inh 23.1, V-ATPase pHluor -1.0, TIM10 inh 5.7 and tim10-1 inh 13.4.
For COc1ccc(NC(=S)NCCC(c2ccccc2)c2ccccc2)c(OC)c1 the results were NALP3 yeast inh 7.3, tim23-1 inh 13.0, V-ATPase pHluor 1.7, TIM10 inh 45.3*, tim10-1 inh 23.2 and TIM10 conf 30.9*.
For Cc1cc(NC(=S)NC(=O)C2CC2)ccc1Br the results were NALP1 inh 11.7, NALP3 yeast inh 10.5, tim23-1 inh 46.6, V-ATPase pHluor -1.9, TIM10 inh 41.1*, tim10-1 inh 32.2 and TIM10 conf 41.8*.
Cc1ccc(NC(=O)C/C(N)=N/OC(=O)Nc2cccc(C)c2)cc1 was read as NALP3 yeast inh -2.0, tim23-1 inh 15.8, V-ATPase pHluor 2.4, TIM10 inh 41.7*, tim10-1 inh 39.9 and TIM10 conf 27.8.
Screening COc1ccc(N(CC(=O)N/N=C/c2cc(OC)ccc2OC)S(=O)(=O)c2ccccc2)cc1 returned NALP1 inh -1.7, NALP3 yeast inh -1.6, tim23-1 inh 10.9, V-ATPase pHluor 3.1, TIM10 inh 54.7*, tim10-1 inh 7.1 and TIM10 conf 17.1.
For COc1ccc2cc3cc(C(=O)NCCN4CCc5ccccc5C4)sc3nc2c1 the results were NALP1 inh -12.8, NALP3 yeast inh 18.8, tim23-1 inh 22.4, V-ATPase pHluor 6.3, TIM10 inh 69.3*, tim10-1 inh 25.8 and TIM10 conf 67.4*.
For O=c1oc2c3c4c(cc2c2c1CCC2)OCCN4CCC3 the results were NALP1 inh 16.0, NALP3 yeast inh 6.3, tim23-1 inh 38.5, V-ATPase pHluor -0.9, TIM10 inh 41.3*, tim10-1 inh 34.2 and TIM10 conf 2.2.
C=CCNC(=O)Cn1nnc(-c2ccc(-c3ccc(OC)cc3)cc2)n1 was read as NALP1 inh 15.6, NALP3 yeast inh 19.9, tim23-1 inh 2.5, V-ATPase pHluor 5.7, TIM10 inh 2.4 and tim10-1 inh 18.0.
For COc1ccc(CCn2c(C)cc(C(=O)CCl)c2C)cc1OC the results were NALP1 inh -19.1, NALP3 yeast inh -31.6, tim23-1 inh 47.6, V-ATPase pHluor 5.6, TIM10 inh 42.4*, tim10-1 inh -3.0 and TIM10 conf 43.6*.
CCC(=O)NC(=S)Nc1ccc(NC(=O)COc2ccc(Cl)cc2Cl)cc1 was read as NALP1 inh -3.4, NALP3 yeast inh -1.8, tim23-1 inh 12.9, V-ATPase pHluor 0.3, TIM10 inh 33.8 and tim10-1 inh 26.3.
For O=C1CSC(c2ccccc2Br)N1c1ccc(Cl)cn1 (stereo not drawn) the results were NALP1 inh 21.1, NALP3 yeast inh -25.0, tim23-1 inh 48.6, V-ATPase pHluor 2.8, TIM10 inh 40.5*, tim10-1 inh 26.6 and TIM10 conf 28.6.
For NNc1nc(Nc2ccccc2)nc(N2CCCCC2)n1 the results were NALP1 inh -3.8, NALP3 yeast inh 12.0, tim23-1 inh 36.8, V-ATPase pHluor -1.0, TIM10 inh 40.9*, tim10-1 inh 32.3 and TIM10 conf 6.5.
For COc1ccc(N2CCN(C(=O)CSc3ncnc4scc(-c5ccc(C)cc5)c34)CC2)cc1 the results were NALP3 yeast inh 10.5, tim23-1 inh 23.1, V-ATPase pHluor -3.5, TIM10 inh 43.2*, tim10-1 inh 20.4 and TIM10 conf 9.6.
For Cc1ccccc1OCc1nnc(SCC(=O)O)n1-c1cccc(Cl)c1 the results were NALP1 inh -4.6, NALP3 yeast inh 5.2, tim23-1 inh 7.7, V-ATPase pHluor 4.5, TIM10 inh -5.8 and tim10-1 inh 1.2.
For CN(C)CCN(C(=O)C1=COCCO1)c1nc2ccc(F)cc2s1 the results were NALP1 inh 16.0, NALP3 yeast inh 11.6, tim23-1 inh 26.2, V-ATPase pHluor 3.5, TIM10 inh 64.3*, tim10-1 inh 34.4 and TIM10 conf 12.9.
`CCCOC(=O)c1ccc(NC(=O)c2ccoc2C)cc1` gave NALP1 inh 30.3, NALP3 yeast inh 27.0, tim23-1 inh 10.4, V-ATPase pHluor -3.1, TIM10 inh -2.1 and tim10-1 inh -0.5.
Screening CCc1c(-c2ccccc2)nc2sc3c(c2c1N)CCCC3 returned NALP1 inh 6.1, NALP3 yeast inh 10.3, tim23-1 inh 35.0, V-ATPase pHluor 3.5, TIM10 inh 45.4*, tim10-1 inh 38.2 and TIM10 conf 48.7*.

Assay outcomes: PubChem, several laboratories
